Laboratory results published in PubChem BioAssay AID738 (SRMLSC, 2007).
The whole screen tested about 98,000 compounds, of which about 4,900 (5%) were called active. Shown is part of a subset that was picked to be rich in actives. A number with no mark means an inactive call. Rule as the data show it: active = inhibition above about 30%; inactive = the rest.

Test: yeast control strain growth suppression – counter-screen for post-Golgi transport modulator project, primary screen (AID 738)
Details: efflux-deficient yeast background strain, growth absorbance A615, 16 h; at 10 µM; hits give high values

Structure (SMILES) | inhibition
CSCCC(NS(=O)(=O)c1ccc2c(c1)oc(=O)n2C)C(=O)NC1CCCc2ccccc21 (stereo not drawn) | -5.76%
Cc1nn(-c2ncc(C(F)(F)F)cc2Cl)c(=O)n1-c1ccccc1 | 10.2%
c1ccc(CSc2nnc(-c3ccco3)c(-c3ccco3)n2)cc1 | 21.3%
Cc1ccc(C(=O)NNC(=O)OC(C)(C)C)c(Cl)c1 | -3.45%
O=C(CCN1C(=O)c2ccccc2C1=O)Nc1ccncc1 | 13.3%
C=CCNC(=S)NNc1ncnc2sc3c(c12)CC(C)(C)OC3 | 0%
N#Cc1nc(Cc2ccccc2)oc1NCCc1ccccc1 | 21.1%
CN(C)c1ccc(/C=C2\NC(=S)N(Cc3ccccc3)C2=O)cc1 | 21%
COc1ccc(-c2cc(C(F)(F)F)nc(S(C)(=O)=O)n2)cc1OC | 87.3% (active)
Cc1occc1C(=O)NNC(=S)NCC(C)C | 3.2%
COc1ccc(C(F)(F)F)cc1N/C=C\c1nnnn1-c1ccc(C)cc1 | 0.15%
CCN(c1ccccc1)S(=O)(=O)c1ccc(NC(=O)C(C)(C)C)cc1 | 28.9%
CN1CCN(S(=O)(=O)c2ccc(N3CCN(S(=O)(=O)c4cccs4)CC3)nc2)CC1 | 4.14%
CCC(=O)c1ccc(OCC(O)CN2CC(C)OC(C)C2)cc1 (stereo not drawn) | 30.9% (active)
O=C1Nc2cc(Cl)c(Cl)cc2N(O)N1c1cc(Cl)cc(Cl)c1 | 33.2% (active)
O=C(CNC(=O)OCc1ccccc1)Oc1cc2oc(=O)cc(-c3ccccc3)c2cc1Cl | 34.6% (active)
O=C(CCN1C(=O)c2ccncc2C1=O)Nc1ccc2c(c1)OCCO2 | 30.7% (active)
CCNc1nc(N)nc(-c2cc(Cl)ccc2OC)n1 | -4.76%
COc1ccccc1N1CCN(Cc2ccc(OC)c3ccccc23)CC1 | 34.9% (active)
COc1cccc(/C=N\Nc2nncc(-c3ccccc3)n2)c1 | 7.59%
CCCC(C(=O)NCc1ccco1)N(C(=O)CNS(=O)(=O)c1ccccc1)C1CCCC1 (stereo not drawn) | -6.03%
CCCc1cc(-c2n[nH]c(=S)n2Cc2ccccc2)cs1 | 37.9% (active)
O=C(COc1ccccc1F)NC1CC1 | -0.64%
Cn1nc(C(F)(F)F)c(C(=O)Nc2cccc(C(F)(F)F)c2)c1SCc1ccc(Cl)cc1 | 9.33%
COc1cccc(OCC(O)CN2CCN(CCO)CC2)c1 (stereo not drawn) | -4.45%

Structure (SMILES) | inhibition
CC(C)C(c1nnnn1Cc1ccccc1)N1CCC(C(N)=O)CC1 (stereo not drawn) | -0.16%
N#C/C(=C1/CCCN1)c1ccccn1 | 3.25%
CCn1c2ccccc2c2cc(NC(=O)C/C(C)=N/NC(=O)c3ccccc3N)ccc21 | -1.98%
CCOC(=O)N1CCN(C(=O)Cc2ccc(-n3c(=S)[nH]c4ccccc4c3=O)cc2)CC1 | -2.12%
Cc1cc(C)nc(NC(=O)Nc2ccccc2C(F)(F)F)n1 | 34.3% (active)
Cc1cc(C(=O)OCC(=O)Nc2ccc(F)c(F)c2)c(C)o1 | 8.41%
C#CCNc1nc(C(C)C)nc2c1nnn2Cc1ccccc1F | 22.2%
Cc1c(NC(=O)CCCOc2ccccc2)cccc1[N+](=O)[O-] | 2.57%
CCOC(=O)N1CCN(C(=O)c2ccc(CN(c3ccc(C)c(C)c3)S(C)(=O)=O)cc2)CC1 | 3.07%
O=C(O)CSCC(=O)Nc1cccc(C(F)(F)F)c1 | 4.42%
CCCN(CCC)CCNC(=O)c1cc2c(C)nc3ccccc3c2o1 | -0.17%
Cc1cccc(NC(=O)CN2C(=O)CNC2=O)c1 | 9.16%
Cc1cc(C)nc(SC(C)C(=O)N/N=C/c2cccs2)n1 (stereo not drawn) | 6.8%
CC(Oc1ccc(Cl)cc1Cl)C(=O)/C=C/N(C)C (stereo not drawn) | 27.4%
N#Cc1c(C(F)(F)F)cc(-c2ccccc2)nc1SCC(=O)N1CCOCC1 | -3.4%
Cc1ccc2c(c1)N(CC(=O)N1CCCc3ccccc31)C(=O)C(C)O2 (stereo not drawn) | 5.45%
O=C(CCn1c(=S)[nH]c2ccccc2c1=O)NCCCN1CCCC1=O | 18.7%
Cc1ccccc1NC(=S)Nc1cccc([N+](=O)[O-])c1 | -0.57%
Cc1ccc(-c2nc(C)sc2CC(=O)O)cc1 | 6.8%
CCCOc1ccc2c3c(c(=O)oc2c1OCCC)CCC3 | 36.1% (active)
O=C(Nc1ccc(Br)c2cccnc12)c1ccc(Cn2cc([N+](=O)[O-])cn2)o1 | 30.3% (active)
O=C(CNC(=O)c1ccc(Cl)cc1Cl)NCC(=O)Nc1ccccc1N1CCOCC1 | 1.21%
COc1cc(/C=N/NC(=O)Nc2ccccc2)ccc1OCCOc1ccccc1C | -1.48%
O=C(N/N=C/c1ccc(O)c(O)c1)C1c2ccccc2Oc2ccccc21 | 2.52%
O=C(NCc1ccco1)c1cc2sccc2n1Cc1ccc(F)cc1 | 27.8%

Structure (SMILES) | inhibition
O=C(Nc1ccccc1N1CCCCC1)c1ccc2nccnc2c1 | 16.6%
CCC(=O)c1ccc(OCC(O)CN2CCN(c3cccc(C(F)(F)F)c3)CC2)cc1 (stereo not drawn) | 38.7% (active)
O=C(CCC(=O)OCc1cccc(C(=O)Oc2ccccc2)c1)Nc1cccc2ccccc12 | 0.79%
COc1ccc(CC(=O)Nc2ccc(-c3nnc(-c4ccc(C)cc4)o3)cc2)cc1 | 5.16%
Cc1ccc(SCC2=NNC(=O)C2)cc1 | -3.86%
Cc1ccc(-c2noc(CC(c3ccccc3)c3ccccc3)n2)cc1 | 3.45%
CCOC(=O)c1ccc(NC(=O)CSc2nnc(COc3ccccc3OC)n2C)cc1 | 12.5%
COc1ccc(C(=O)NC(=S)NNC(=O)CCc2ccccc2)cc1 | 31.5% (active)
c1ccc2c(C[n+]3csc4ccccc43)cccc2c1 | 9.79%
CCOC(=O)N1CCN(C(=O)c2cc3c(ccc4ccccc43)oc2=O)CC1 | 3.76%
COCCNc1nc(-n2nc(C)cc2C)nc2sc3c(c12)CCCC3 | 31.4% (active)
COc1ccc(CCNC(=O)c2ccco2)cc1 | 14.4%
O=C1Cc2ccccc2Sc2ccc(Cl)cc21 | 7.76%
C=C(C)COc1ccc(-c2n[nH]c(C)c2-c2ccccc2)c(O)c1 | 34.8% (active)
CCN(CC)CC(=O)c1c[nH]c2ccc(OC)cc12 | 15.9%
N#Cc1ccc(Oc2cc(C(F)(F)F)nc(-c3ccccn3)n2)cc1 | 1.51%
O=C(COc1ccccc1)Nc1nonc1NC(=O)COc1ccccc1 | 14.2%
CCOc1cc(NC(=O)c2ccco2)c(OCC)cc1NC(=O)COc1ccccc1 | 6.65%
CCC(=O)OCc1c(C(F)(F)F)nn(C)c1Oc1cccc(C(F)(F)F)c1 | -7.2%
CCOC(=O)N1CCN(c2c(NCCCN3CCCC(C)C3)c(=O)c2=O)CC1 (stereo not drawn) | -0.16%
CCOC(=O)Nc1ccc(NC(=O)OCC)cc1 | 3.65%
C=CCNC(=O)c1sc(SC)cc1-c1ccc(Cl)cc1 | 11.2%
O=C(/C=C/c1cccs1)c1cc(Cl)ccc1OC(=O)N1CCOCC1 | 16.3%
S=C(NCc1cccs1)Nc1ccc(Cl)cc1 | 1.15%
COCc1cc(C)nc2sc3c(=O)n(-c4cccc5ccccc45)nnc3c12 | 21.1%

Structure (SMILES) | inhibition
C=CCNc1nc(N)c(C(=C(C#N)C#N)c2ccccc2)s1 | 5.44%
Cc1ccc(C2CC(=O)NC(SCC(=O)OCc3ccccc3)=C2C#N)o1 (stereo not drawn) | 32% (active)
CCC(c1nnnn1Cc1ccco1)N(Cc1cc2cc(OC)ccc2[nH]c1=O)C1CCCCC1 (stereo not drawn) | 29.9%
CCC(c1nnnn1Cc1ccco1)N(CCc1ccccc1)Cc1cc2cccc(C)c2[nH]c1=O (stereo not drawn) | 52.5% (active)
Cn1c2c(c(=O)n(C)c1=O)[C@@H]1c3c(ccc4ccccc34)OC[C@@H]1CO2 | 3.76%
C#CCSc1nnc(-c2sc3ccccc3c2Cl)o1 | 0.45%
Brc1ccc(/C=N/N2CCN(C3c4ccccc4-c4ccccc43)CC2)s1 | -3.33%
CS(=O)(=O)c1sc2nc(-c3ccccc3)cc(-c3ccccc3)c2c1N | 10.9%
Clc1ccc(-c2cc(COc3ccccc3)no2)cc1Cl | 5.93%
COc1ccc(N2CCN(Cc3cc(=O)oc4ccc5ccccc5c34)CC2)cc1 | 31% (active)
Cc1cc(C)c2c3c(sc2n1)C(c1ccccc1)C(C#N)=C(N)O3 (stereo not drawn) | 72.8% (active)
CCCNC(=O)c1c(N)n(-c2ccc(S(N)(=O)=O)cc2)c2nc3ccccc3nc12 | -2.52%
O=C1CCN(C(=O)Nc2ccccc2)N1 | 1.84%
COc1ccc(Cl)cc1NC(=O)CN(C)C(=O)CNC(=O)C12CC3CC(CC(C3)C1)C2 | 11.5%
O=C(NCc1ccccn1)c1cc(-c2ccccc2Cl)on1 | 9.87%
Cc1cc(C)cc(OCC(=O)Nc2nc3ccc([N+](=O)[O-])cc3s2)c1 | 11.7%
COC(=O)c1ccccc1OCC(=O)N1CCN(c2ccc(Cl)cc2)CC1 | 13.6%
CC(=O)c1cnc(SCCN2C(=O)c3ccccc3C2=O)nc1C | -2.62%
O=C(NCCc1ccccc1)c1ccc(NC2=NC3CS(=O)(=O)CC3S2)cc1 (stereo not drawn) | -1.06%
CCCCNC(=O)C(=O)c1ccccc1NC(C)=O | 7.01%
CCOc1c2ccc(C(=O)NCc3ccc(OC(F)(F)F)cc3)cc2nn1C | -2.75%
O=C(Cc1ccc(F)cc1)NC1CCCC1 | 20.8%
O=C1OC(c2ccc(Cl)cc2)=N/C1=C\c1cccnc1 | -10.4%
